Assay results published in PubChem BioAssay AID1159580 (chemical genetic matrix, 2015).
Where “and” joins values, the source holds several entries; their conditions need not be identical. Equal entries are not always repeated. The whole screen tested about 5,500 compounds, of which about 2,000 (36%) were called active. About 18% were inconclusive and are not listed. Cut-off read from the data, not from the text of the source: active = normalized growth mostly below about 0.91 (no sharp cut-off); inconclusive = no clear call, values can overlap the other calls; inactive = mostly above about 0.92. Some of the results follow.

Experiment: chemical genetic growth profiling, strain panel (AID 1159580);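 note: tested at 20 µM; growth read once vehicle control cultures reached saturation at 30 °C; 1 = growth at the plate median or of vehicle wells; lower values mean less growth of the strain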
Conditions: S. cerevisiae deletion strains, growth OD

Measured: normalized growth

CC(NC(C)(C)C)C(=O)c1cccc(Cl)c1 (stereo not given)
inactive: locus YAL013W, strain DEP1, stronger effect = lower value 1.01 | locus YAL021C, strain ccr4, stronger effect = lower value 1.02 | locus YAL026C, strain drs2, stronger effect = lower value 1 | locus YAL030W, strain snc1, stronger effect = lower value 0.998 | locus YAL040C, strain CLN3, stronger effect = lower value 0.958 | locus YBL061C, strain skt5, stronger effect = lower value 0.993 | locus YBR009C, strain hhf1, stronger effect = lower value 1 | locus YBR021W, strain FUR4, stronger effect = lower value 0.995 | locus YBR023C, strain chs3, stronger effect = lower value 0.996 | locus YBR171W, strain sec66, stronger effect = lower value 0.996 | locus YBR229C, strain ROT2, stronger effect = lower value 1 | locus YBR231C, strain swc5, stronger effect = lower value 1 | locus YBR279W, strain paf1, stronger effect = lower value 0.998 | locus YCL011C, strain gbp2, stronger effect = lower value 1 | locus YCL016C, strain dcc1, stronger effect = lower value 0.995 | locus YCL029C, strain bik1, stronger effect = lower value 1.05 | locus YCL061C, strain MRC1, stronger effect = lower value 0.994 | locus YCL069W, strain vba3, stronger effect = lower value 0.994 | locus YCR088W, strain abp1, stronger effect = lower value 1 | locus YDL005C, strain med2, stronger effect = lower value 0.993 | locus YDL035C, strain GPR1, stronger effect = lower value 1.01 | locus YDL040C, strain nat1, stronger effect = lower value 0.994 | locus YDL074C, strain BRE1, stronger effect = lower value 0.988 | locus YDL101C, strain DUN1, stronger effect = lower value 1.02 | locus YDL134C, strain PPH21, stronger effect = lower value 1 | locus YDL185W, strain tfp1, stronger effect = lower value 1.02 | locus YDL192W, strain arf1, stronger effect = lower value 1.03 | locus YDR001C, strain nth1, stronger effect = lower value 1.01 | locus YDR069C, strain doa4, stronger effect = lower value 1 | locus YDR101C, strain arx1, stronger effect = lower value 1.03 | locus YDR137W, strain rgp1, stronger effect = lower value 1 | locus YDR150W, strain NUM1, stronger effect = lower value 1.01 and 0.976 | locus YDR159W, strain sac3, stronger effect = lower value 0.997 | locus YDR162C, strain NBP2, stronger effect = lower value 1.01 | locus YDR195W, strain ref2 0.989 | locus YDR297W, strain sur2, stronger effect = lower value 1 | locus YDR318W, strain mcm21, stronger effect = lower value 1.02 | locus YDR334W, strain swr1, stronger effect = lower value 0.986 | locus YDR335W, strain msn5, stronger effect = lower value 1 | locus YDR363W, strain ESC2, stronger effect = lower value 1.02 | locus YDR388W, stronger effect = lower value 1.02 | locus YDR392W, strain spt3, stronger effect = lower value 0.978 | locus YDR502C, strain sam2, stronger effect = lower value 1.04 | locus YEL003W, strain gim4, stronger effect = lower value 1 | locus YEL037C, strain rad23, stronger effect = lower value 1 | locus YEL061C, strain CIN8 (second series), stronger effect = lower value 1 | locus YEL061C, strain CIN8, stronger effect = lower value 1.01 | locus YER002W, strain NOP16, stronger effect = lower value 0.979 | locus YER015W, strain faa2, stronger effect = lower value 1 | locus YER016W, strain bim1, stronger effect = lower value 1 | locus YER110C, stronger effect = lower value 1.05 | locus YER111C, strain swi4, stronger effect = lower value 0.987 | locus YER155C, strain BEM2 (second series), stronger effect = lower value 1.01 | locus YER155C, strain BEM2, stronger effect = lower value 1 | locus YER167W, strain BCK2, stronger effect = lower value 1.01 | locus YFR010W, strain ubp6, stronger effect = lower value 1 | locus YGL078C, strain dbp3, stronger effect = lower value 1 | locus YGL086W, strain mad1, stronger effect = lower value 1 | locus YGL167C, strain pmr1, stronger effect = lower value 0.991 | locus YGL173C, strain kem1, stronger effect = lower value 0.977 | locus YGL227W, strain vid30, stronger effect = lower value 0.992 | locus YGL240W, strain doc1, stronger effect = lower value 1.02 | locus YGL248W, strain PDE1, stronger effect = lower value 1.01 | locus YGL253W, strain hxk2, stronger effect = lower value 0.992 | locus YGR078C, strain PAC10, stronger effect = lower value 1.01 | locus YGR135W, strain pre9, stronger effect = lower value 1.02 | locus YGR229C, strain SMI1, stronger effect = lower value 0.999 | locus YGR252W, strain gcn5, stronger effect = lower value 0.989 | locus YHR013C, strain ard1, stronger effect = lower value 0.976 | locus YHR027C, strain rpn1, stronger effect = lower value 0.996 | locus YHR030C, strain SLT2, stronger effect = lower value 1.01 and 1 | locus YHR079C, strain IRE1 (second series), stronger effect = lower value 1.02 | locus YHR079C, strain IRE1, stronger effect = lower value 0.999 | locus YHR094C, strain hxt1, stronger effect = lower value 1.02 | locus YHR129C, strain ARP1, stronger effect = lower value 1.02 | locus YHR142W, strain chs7, stronger effect = lower value 1 | locus YHR200W, strain rpn10, stronger effect = lower value 1.02 | locus YIL066C, strain RNR3, stronger effect = lower value 1.01 | locus YIL073C, strain SPO22, stronger effect = lower value 1.07 | locus YIL125W, strain kgd1, stronger effect = lower value 1.02 | locus YIR030C, strain dcg1, stronger effect = lower value 1.04 | locus YJL092W, strain hpr5, stronger effect = lower value 0.995 | locus YJL095W, strain BCK1 (second series), stronger effect = lower value 0.997 | locus YJL095W, strain BCK1, stronger effect = lower value 1.01 and 0.995 | locus YJL115W, strain asf1, stronger effect = lower value 0.996 | locus YJL129C, strain trk1, stronger effect = lower value 1.01 | locus YJL134W, strain LCB3, stronger effect = lower value 1.01 | locus YJL154C, strain vps35, stronger effect = lower value 1.01 | locus YJL164C, strain tpk1, stronger effect = lower value 1 | locus YJL166W, strain qcr8, stronger effect = lower value 0.993 | locus YJL168C, strain set2, stronger effect = lower value 1.02 | locus YJL187C, strain SWE1 (second series), stronger effect = lower value 1.02 | locus YJL187C, strain SWE1, stronger effect = lower value 0.996 | locus YJR043C, strain POL32, stronger effect = lower value 1 | locus YJR066W, strain TOR1, stronger effect = lower value 0.969
